Tgondii IFNg: inhibitors of Toxoplasma gondii growth with IFN-gamma; activity change, negative = inhibition, % (test concentration not listed); 3.8% of 69,000 active; Toxoplasma gondii growth in IFN-gamma-treated host cells; stronger effect = lower value; in the data active = activity change below about -70%, passing the limit was not always enough;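 note: host cells are HeLa cells infected with Toxoplasma gondii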
* = called active by the depositor; i = inactive; ! = repeats disagree. The entries come from a sample that favours hits as a whole.

SMILES	Tgondii IFNg
CC(=O)Nc1cccc(NC(=O)c2cc3cccnc3n(Cc3ccc(F)cc3)c2=O)c1	211.8
CCCCC(CC)COC(=O)c1ccccc1C(=O)OCC(CC)CCCC (stereo not given)	7.8
O=Cc1cn(Cc2ccc(F)cc2)c2ccccc12	-2.7
c1cncc(OCC23CCCOC2CCN(Cc2ccoc2)C3)c1 (stereo not given)	-20.1
c1ccc(-c2ncc(CN3CCC4(CCNCC4)C3)cn2)cc1	-3.4
c1cncc(OC[C@@H]2CCC[C@]23CN(Cc2ccco2)CCO3)c1	-10.3
CNC(=O)[C@H]1C[C@H]2CN(CC3CC3)C[C@H]1O2	7.5
C[C@]12CCC(=O)C=C1CC[C@@H]1[C@@H]2CC[C@]2(C)C(=O)CC[C@@H]12	47.4
CC(C)CCNC(=O)c1cc2cccnc2n(Cc2ccc(F)cc2)c1=O	-25.0
O=C(Nc1ccc(Cl)cc1)c1cc2cccnc2n(Cc2ccc(F)cc2)c1=O	0.5
Cn1cc(CN2CC[C@H]3[C@@H]2CCN3C(=O)Cc2ccccc2)cn1	-1.7
O=C(NCC1CC1)c1c(O)c2cccnc2n(Cc2ccccc2)c1=O	-91.7*
CCc1ccc(NC(=O)c2c(O)c3cccnc3n(Cc3ccccc3)c2=O)cc1	29.7
Cc1ncc(CN2CCC3(CC(N(C)C)C3)C2)cn1 (stereo not given)	-26.1
CSc1ccccc1NC(=O)c1cc2cccnc2n(Cc2ccc(F)cc2)c1=O	81.9
CN(C)CCO[C@H]1C[C@@H]2CN(Cc3ccncc3)CCN2C1	-32.5
O=S1(=O)C=CC(NC2CCC3(CCNCC3)CC2)C1 (stereo not given)	3.4
O=C(NCc1ccc(F)cc1)c1cc2cccnc2n(Cc2ccc(Cl)cc2)c1=O	-37.0
CCNC(=O)C(C)NC1CCC2(CCNCC2)CC1 (stereo not given)	1.8
O=C(NCc1ccc(Cl)cc1)c1c(O)c2cccnc2n(Cc2ccccc2)c1=O	-98.3*
O=C(NCc1cc(F)cc(F)c1)c1c(O)c2cccnc2n(Cc2ccccc2)c1=O	-103.2*
CN(C)C(=O)CN1CC[C@H]2[C@@H]1CCN2c1ncc(F)cn1	-0.9
O=C(Nc1ccc(F)c(F)c1)c1c(O)c2cccnc2n(Cc2ccccc2)c1=O	-58.2
O=C(NCc1ccccc1)c1c(O)c2cccnc2n(Cc2ccccc2)c1=O	-115.6*
CN(C(=O)[C@@H](N)Cc1cnc[nH]1)C1Cc2ccccc2C1	65.3
SMILES	Tgondii IFNg
O=C(NCCC(c1ccccc1)c1ccccc1)c1cc2cccnc2n(Cc2ccccc2)c1=O	9.9
O=C(Nc1ccc(F)cc1F)c1cc2cccnc2n(Cc2ccccc2F)c1=O	-5.3
Cc1cc(C)c(NC(=O)c2cc3cccnc3n(Cc3ccc(F)cc3)c2=O)c(C)c1	-77.7*
Cc1ccc(C2(CN3C[C@@H]4C[C@@H](C3)c3cccc(=O)n3C4)CCNCC2)nc1	7.0
COCCN1C2CCC1CN(c1ncccn1)C2	1.3
CCOC(=O)c1ccc(N2C[C@@H]3CNC[C@]3(C(=O)O)C2)nc1	-0.5
CC(=O)NC1CCSC1=O (stereo not given)	-78.4*!
O=C(O)COc1ccc(Cl)cc1Cl	16.1
O=C(/C=C/c1ccc(Cl)cc1)C1C(=O)NC23CCCCC2C1c1ccccc1O3 (stereo not given)	12.3
Oc1cc(Cl)ccc1Oc1ccc(Cl)cc1Cl	-86.9*
CCN(CC)CCCNC(=O)c1cc2cccnc2n(Cc2ccccc2)c1=O	-18.3
CC1OC(OC2CC(O)C3(CO)C4C(O)CC5(C)C(C6=CC(=O)OC6)CCC5(O)C4CCC3(O)C2)C(O)C(O)C1O (stereo not given)	-80.7*
CC(CCc1ccccc1)NC(=O)c1cc2cccnc2n(Cc2ccc(F)cc2)c1=O (stereo not given)	-42.4
CC(NC(=O)c1cc2cccnc2n(Cc2ccccc2)c1=O)c1ccccc1 (stereo not given)	-90.7*
C[C@@]1(CO)[C@H](O)CC[C@@]2(C)[C@H]1CC[C@H]1C[C@@H]3C[C@@]12CC[C@]3(O)CO	-85.9*
N#CC(C#N)=Cc1ccc(O)c(O)c1	-0.2
O=C(Nc1ccc(F)cc1Cl)c1c(O)c2cccnc2n(Cc2ccccc2)c1=O	142.0
COc1ccccc1CNC(=O)c1cc2cccnc2n(Cc2ccccc2F)c1=O	10.8
CN(C)c1cc(NCC2CCC3(CNCCOC3)O2)ncn1 (stereo not given)	i
CCCC1C(c2ccccc2)NC(c2ccccc2)CC1(O)c1ccc(F)cc1 (stereo not given)	-97.4*
COCCN1C[C@H]2CN(Cc3ccncc3)C[C@H]2C1=O	-24.2
Cc1ccc(C)c(NC(=O)c2cc3cccnc3n(Cc3ccc(Cl)cc3)c2=O)c1	19.5
C[C@@H]1O[C@@H](O[C@H]2CC[C@]3(C=O)C4CC[C@]5(C)[C@@H](C6=CC(=O)OC6)CC[C@]5(O)C4CC[C@]3(O)C2)[C@H](O)[C@H](O)[C@H]1O (stereo not given in full)	-65.1
C[CH2][Hg][S]c1ccccc1C(=O)O	-73.3*!
O=C(O)CN1CC2CC1CN(Cc1ccoc1)C2 (stereo not given)	15.3
SMILES	Tgondii IFNg
c1ccc(OCC2CC3NCCOC3C2)nc1 (stereo not given)	37.6
CN1CC[C@@H]2C(=O)N(c3ccccc3)CCO[C@@H]2C1	i
C[C@H]1CN2C[C@H](O)CC2CN1Cc1cccn1-c1cccnc1 (stereo not given in full)	-39.3
C=CCN1CC[C@H]2[C@@H]1CCN2C(=O)Cc1cccs1	13.6
O=S(=O)(NC1CC2(CCN(Cc3ccccn3)C2)C1)C1CC1 (stereo not given)	1.1
O=C(NCc1ccccc1Cl)c1cc2cccnc2n(Cc2ccccc2)c1=O	-3.4
O=C(NCc1ccc(F)cc1)c1c(O)c2cccnc2n(Cc2ccccc2)c1=O	-99.1*
CN(C)CCO[C@@H]1C[C@@H]2CN(c3ncc(F)cn3)CCN2C1	-6.9
COc1ccc(NC(C)=O)cc1NC(=O)c1cc2cccnc2n(Cc2ccc(F)cc2)c1=O	11.1
O=C(NCC1CCOCC1)c1cnc(Nc2ccc(Cl)cc2Cl)nc1C(F)(F)F	-73.8*
O=C(Nc1cccc(Cl)c1)c1c(O)c2cccnc2n(Cc2ccccc2)c1=O	146.0
O=C(Nc1ccc(F)c(Cl)c1)c1c(O)c2cccnc2n(Cc2ccccc2)c1=O	-26.8
O=C(NC1CCCCCCCCCCC1)c1cc2cccnc2n(Cc2ccc(F)cc2)c1=O	-56.6
COc1ccc2c(c1)C1(CCN(C(=O)c3cccc4[nH]ccc34)CC1)CC2CC(=O)O (stereo not given)	44.0
C=CCOC1C2CCC1N(Cc1ccccn1)CCO2 (stereo not given)	-91.6*
Cc1ccc(NC(=O)c2cc3cccnc3n(Cc3ccccc3F)c2=O)cc1C	74.4
CN1CCC2(CC1)C(=O)N(C)C2c1ccccc1 (stereo not given)	29.9
Cc1noc(C)c1CN1CCO[C@@H]2[C@H]1CC[C@H]2Oc1ccccn1	-45.5
CC(=O)O[C@@]12CO[C@@H]1C[C@H](O)[C@@]1(C)C(=O)[C@H](O)C3=C(C)[C@@H](O)C[C@@](O)([C@@H](OC(=O)c4ccccc4)[C@H]21)C3(C)C	-75.7*!
O=C(N[C@H]1CN2CCC1CC2)c1ccc(Cl)cc1	-23.3
COc1ncccc1CN1C[C@H]2COC[C@@]2(C(=O)N(C)C)C1	3.0

Source: PubChem (Broad Institute)
